Common to all, as to settings: mRNA level, 48 h; actives raise or lower the signal
Read-out in experiment [1]: catalase (CAT), CAT (gene 847)
The experiment in a line: LTEA_HepaRG_CAT: Life Technologies and Expression Analysis (LTEA) Assay for catalase (CAT) using HepaRG (AID 2283452). In a few lines: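 Differentiated HepaRG cells in serum-free induction medium were dosed 48 h in duplicate, eight half-log concentrations from 100 uM in 0.5% DMSO. Transcript measured by TaqMan qRT-PCR, normalised to ACTB/GAPDH/POLR2A, fitted bidirectionally against DMSO.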

Read-out in experiment [2]: flavin-containing dimethylaniline monooxygenases 3 (FMO3), FMO3 (gene 2328)
The experiment in a line: LTEA_HepaRG_FMO3: Life Technologies and Expression Analysis (LTEA) Assay for flavin-containing dimethylaniline monooxygenases 3 (FMO3) using HepaRG (AID 2283453). In a few lines: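 Differentiated HepaRG cells in serum-free induction medium, exposed 48 h in duplicate to 8 half-log concentrations up to 100 uM in 0.5% DMSO. FMO3 mRNA by qRT-PCR, normalized to ACTB, GAPDH, POLR2A; bidirectional fit vs DMSO.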

Read-out in experiment [3]: Cytochrome P450 (CYP1A1), CYP1A1 (gene 1543)
The experiment in a line: LTEA_HepaRG_CYP1A1: Life Technologies and Expression Analysis (LTEA) Assay for Cytochrome P450 (CYP1A1) using HepaRG (AID 2283454). In outline:
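Using HepaRG cultures with 0.5% DMSO as vehicle, eight-concentration exposures (max 100 uM) lasted 48 h. Transcript levels were measured by TaqMan qRT-PCR and normalized to ACTB, GAPDH and POLR2A.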

Read-out in experiment [4]: CFLAR gene, CFLAR (gene 8837)
Description: LTEA_HepaRG_CFLAR: Life Technologies and Expression Analysis (LTEA) Assay for CFLAR gene using HepaRG (AID 2283455). In outline:
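HepaRG cells were plated for 48 h, switched to serum-free induction medium, then exposed in duplicate for 48 h to 8 concentrations (top 100 uM, half-log steps, 0.5% DMSO). CFLAR mRNA was measured by qRT-PCR, normalized to ACTB, GAPDH and POLR2A.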

Read-out in experiment [5]: Forkhead box O1 (FOXO1), FOXO1 (gene 2308)
The experiment in a line: LTEA_HepaRG_FOXO1: Life Technologies and Expression Analysis (LTEA) Assay for Forkhead box O1 (FOXO1) using HepaRG (AID 2283456). In a few lines: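 Differentiated human HepaRG cells in serum-free induction medium were exposed in duplicate for 48 h to eight half-log concentrations (top 100 uM, 0.5% DMSO). FOXO1 mRNA was measured by TaqMan qRT-PCR, normalised to ACTB, GAPDH and POLR2A, and fitted bidirectionally against DMSO.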

Read-out in experiment [6]: growth arrest and DNA damage 45 (GADD45A), GADD45A (gene 1647)
The experiment in a line: LTEA_HepaRG_GADD45A: Life Technologies and Expression Analysis (LTEA) Assay for growth arrest and DNA damage 45 (GADD45A) using HepaRG (AID 2283458). In a few lines: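 Cells plated and cultured 48 h, switched to serum-free induction medium, then dosed for 48 h (100 uM top, half-log dilutions, 0.5% DMSO). RNA was isolated and transcript measured by Fluidigm qRT-PCR.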

Read-out in experiment [7]: Forkhead box O3 (FOXO3), FOXO3 (gene 2309)
The experiment in a line: LTEA_HepaRG_FOXO3: Life Technologies and Expression Analysis (LTEA) Assay for Forkhead box O3 (FOXO3) using HepaRG (AID 2283459). In a few lines: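 Differentiated human HepaRG cells in serum-free induction medium were exposed in duplicate for 48 h to eight half-log concentrations up to 100 uM in 0.5% DMSO. FOXO3 mRNA was quantified by qRT-PCR, normalized to ACTB, GAPDH and POLR2A, with bidirectional fitting versus DMSO.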

Read-out in experiment [8]: growth arrest and DNA damage 45 (GADD45B), GADD45B (gene 4616)
The experiment in a line: LTEA_HepaRG_GADD45B: Life Technologies and Expression Analysis (LTEA) Assay for growth arrest and DNA damage 45 (GADD45B) using HepaRG (AID 2283461). In outline: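 Human HepaRG monolayers receive chemicals for 48 h at eight half-log concentrations, highest 100 uM, in 0.5% DMSO. Expression is measured by TaqMan qRT-PCR and normalized to ACTB, GAPDH and POLR2A.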

Read-out in experiment [9]: ABC Transporter (ABCB11), ABCB11 (gene 8647)
Description: LTEA_HepaRG_ABCB11: Life Technologies and Expression Analysis (LTEA) Assay for ABC Transporter (ABCB11) using HepaRG (AID 2283463). In outline: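 Differentiated human HepaRG cells were exposed for 48 h in serum-free induction medium to eight half-log concentrations up to 100 uM in 0.5% DMSO. ABCB11 mRNA was quantified by qRT-PCR, normalized to ACTB, GAPDH and POLR2A, and fitted bidirectionally versus DMSO.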

Read-out in experiment [10]: ABC Transporter (ABCC2), ABCC2 (gene 1244)
The experiment in a line: LTEA_HepaRG_ABCC2: Life Technologies and Expression Analysis (LTEA) Assay for ABC Transporter (ABCC2) using HepaRG (AID 2283464). In a few lines: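 After plating and 48 h culture, HepaRG medium is replaced with serum-free induction medium and chemicals are added (8 concentrations, max 100 uM, 0.5% DMSO) for 48 h. Total RNA then undergoes qRT-PCR for ABCC2 with housekeeping normalization.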

Read-out in experiment [11]: Broad substrate specificity ATP-binding cassette transporter ABCG2 (Homo sapiens) (UniProt Q9UNQ0)
Description: LTEA_HepaRG_ABCG2: Life Technologies and Expression Analysis (LTEA) Assay for ABC Transporter (ABCG2) using HepaRG (AID 2283465). In outline: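 Differentiated HepaRG cells in serum-free induction medium were exposed for 48 h, in duplicate, to eight half-log concentrations up to 100 uM in 0.5% DMSO. ABCG2 mRNA was measured by TaqMan qRT-PCR, normalized to ACTB, GAPDH and POLR2A, and fitted bidirectionally versus DMSO.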

Read-out in experiment [12]: ATP-citrate lyase (ACLY), ACLY (gene 47)
The experiment in a line: LTEA_HepaRG_ACLY: Life Technologies and Expression Analysis (LTEA) Assay for ATP-citrate lyase (ACLY) using HepaRG (AID 2283466). In outline: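 Differentiated human HepaRG cells in serum-free induction medium exposed 48 h, in duplicate, to eight half-log concentrations from 100 uM top in 0.5% DMSO; ACLY mRNA measured by qRT-PCR, normalized to ACTB, GAPDH, POLR2A, fitted bidirectionally versus DMSO.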

Read-out in experiment [13]: Peroxisomal acyl-coenzyme A oxidase 1 (ACOX1) gene, ACOX1 (gene 51)
Description: LTEA_HepaRG_ACOX1: Life Technologies and Expression Analysis (LTEA) Assay for Peroxisomal acyl-coenzyme A oxidase 1 (ACOX1) gene using HepaRG (AID 2283467). In a few lines: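 Differentiated human HepaRG cells were exposed in duplicate for 48 h in serum-free induction medium to eight half-log concentrations up to 100 uM in 0.5% DMSO. ACOX1 mRNA was then quantified by TaqMan qRT-PCR, normalized to ACTB, GAPDH and POLR2A.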

Read-out in experiment [14]: Bcl-2 (BAD) gene, BAD (gene 572)
Description: LTEA_HepaRG_BAD: Life Technologies and Expression Analysis (LTEA) Assay for Bcl-2 (BAD) gene using HepaRG (AID 2283469). In outline:
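Differentiated human HepaRG cells in serum-free induction medium were exposed in duplicate for 48 h to eight concentrations (top 100 uM, half-log steps, 0.5% DMSO). BAD mRNA was quantified by qRT-PCR normalised to ACTB, GAPDH and POLR2A, with bidirectional fitting versus DMSO.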

Read-out in experiment [15]: Bcl-2 (BAX) gene, BAX (gene 581)
The experiment in a line: LTEA_HepaRG_BAX: Life Technologies and Expression Analysis (LTEA) Assay for Bcl-2 (BAX) gene using HepaRG (AID 2283470). In outline:
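HepaRG (human liver), 48 h exposure, duplicate wells. 8-pt curve, half-log from 100 uM, 0.5% DMSO. BAX transcript by TaqMan qRT-PCR; ACTB/GAPDH/POLR2A normalization; gain or loss vs DMSO baseline.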

Read-out in experiment [16]: ABC Transporter (ABCC3), ABCC3 (gene 8714)
The experiment in a line: LTEA_HepaRG_ABCC3: Life Technologies and Expression Analysis (LTEA) Assay for ABC Transporter (ABCC3) using HepaRG (AID 2283462). In a few lines: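 Transcriptional change of ABCC3 in HepaRG after 48 h treatment, determined by qRT-PCR normalized to endogenous controls. Concentrations spanned eight half-log steps to 100 uM in 0.5% DMSO.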

Read-out in experiment [17]: Alkaline Phosphatase, Placental (ALPP) gene, ALPP (gene 250)
Description: LTEA_HepaRG_ALPP: Life Technologies and Expression Analysis (LTEA) Assay for Alkaline Phosphatase, Placental (ALPP) gene using HepaRG (AID 2283468). In outline:
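Using human liver HepaRG cells, chemicals are tested in duplicate over 48 h at half-log concentrations topping at 100 uM; phenobarbital 1 mM serves as induction control. ALPP mRNA change by qRT-PCR, bidirectional fit against vehicle.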

Read-out in experiment [18]: ABC Transporter (ABCB1), ABCB1 (gene 5243)
The experiment in a line: LTEA_HepaRG_ABCB1: Life Technologies and Expression Analysis (LTEA) Assay for ABC Transporter (ABCB1) using HepaRG (AID 2283460). In outline: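 Differentiated human HepaRG cells, plated 48 h then switched to serum-free induction medium, were exposed in duplicate to eight half-log concentrations up to 100 uM in 0.5% DMSO for 48 h. ABCB1 mRNA was measured by TaqMan qRT-PCR, normalized to ACTB/GAPDH/POLR2A.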

Active and inactive are the calls of the source. The calls were made as follows: active = hit-call score of the fitted dose curve at least 0.9, where 1 is the maximum; inactive = score below 0.9.

Results on five molecules are retold here after PubChem BioAssay (EPA / NIEHS).

Chain of Broad substrate specificity ATP-binding cassette transporter ABCG2 (Homo sapiens) (Q9UNQ0 whole entry, looked up): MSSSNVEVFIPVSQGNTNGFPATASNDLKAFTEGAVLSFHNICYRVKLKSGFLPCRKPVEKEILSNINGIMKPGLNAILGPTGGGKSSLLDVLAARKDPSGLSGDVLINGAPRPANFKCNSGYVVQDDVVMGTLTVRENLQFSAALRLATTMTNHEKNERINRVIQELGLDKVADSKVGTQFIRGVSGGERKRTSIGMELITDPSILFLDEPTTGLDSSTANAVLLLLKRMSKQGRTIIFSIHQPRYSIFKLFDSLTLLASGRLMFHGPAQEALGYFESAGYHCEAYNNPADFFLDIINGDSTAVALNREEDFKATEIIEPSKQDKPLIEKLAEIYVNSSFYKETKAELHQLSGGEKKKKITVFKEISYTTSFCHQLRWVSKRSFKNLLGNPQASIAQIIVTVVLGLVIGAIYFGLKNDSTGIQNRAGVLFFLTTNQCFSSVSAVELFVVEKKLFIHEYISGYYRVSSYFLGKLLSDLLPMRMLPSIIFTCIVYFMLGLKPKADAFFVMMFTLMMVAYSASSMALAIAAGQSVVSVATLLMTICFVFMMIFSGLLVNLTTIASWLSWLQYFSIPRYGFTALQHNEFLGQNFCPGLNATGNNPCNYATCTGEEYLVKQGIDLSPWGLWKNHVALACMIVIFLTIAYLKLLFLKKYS

On to `CCCCCCC(=O)O`, for which the call in [1], in experiment [2], in experiment [4], in experiment [5], in experiment [6] and in experiment [7] was inactive. Further, the result in experiment [8], in experiment [9], in experiment [10], in [11], in experiment [12] and in [13] was inactive. Further, the outcome in experiment [14] and in experiment [15] was inactive. The AC50 in experiment [3] was 59.9 µM (active).

For `O=C(OCCOCCOC(=O)c1ccccc1)c1ccccc1`, the result in experiment [1], in experiment [2], in experiment [4], in experiment [5], in [6] and in experiment [7] was inactive. Further, the outcome in experiment [8], in experiment [9], in experiment [10], in experiment [11], in experiment [12] and in experiment [13] was inactive. Further, the call in experiment [14] and in [15] was inactive. In addition, in experiment [3], the concentration at half-maximal activity (AC50) is 50 µM (active).

Take `c1ccc2c(c1)Cc1ccccc1-2`: the molecule was called inactive in [1], in experiment [2], in experiment [4], in experiment [5], in [6] and in [7]. For the same molecule, the outcome in experiment [8], in [16], in [9], in experiment [10], in [11] and in [12] was inactive. Further, the molecule was classed as inactive in [13], in experiment [17], in experiment [14] and in [15]. For the same molecule, in experiment [3], the half-maximal activity concentration (AC50) was 50 µM (active).

`CN1CCN(c2ccccc2/C=C2\SCCN(c3ccc(Cl)c(Cl)c3)C2=O)CC1`: the molecule was called inactive in experiment [1], in experiment [4], in experiment [6], in experiment [18], in experiment [10] and in [11]. Also, the molecule was classed as inactive in experiment [12], in [13], in [14] and in [15]. Also, the AC50 is 50 µM (active) in [2]; 1.56 µM (active) in experiment [3]; 90.3 µM (active) in [5]; 69 µM (active) in experiment [7]; 50 µM (active) in experiment [8]; 22.5 µM (active) in [9].

For the molecule `CCOC(=O)CC(O)(CC(=O)OCC)C(=O)OCC`, the result in [1], in [2], in experiment [3], in experiment [4], in experiment [5] and in experiment [6] was inactive. For the same molecule, the molecule was classed as inactive in experiment [7], in experiment [8], in experiment [9], in [10], in experiment [11] and in [12]. Moreover, the molecule was classed as inactive in experiment [13], in experiment [14] and in [15].

What is called AC50 is the midpoint of the concentration-response curve, whichever way the signal moves.
